Test results published in article PMC5540273 (PLoS ONE, 2017).

Legend:
Details in all cases: concentration: 1 μM, replicates: in singlicate; n = 1
[1] = test system: TYK2(JH2domain-pseudokinase)
TYRO3 = test system: TYRO3
ULK1 = test system: ULK1
ULK2 = test system: ULK2
ULK3 = test system: ULK3
VEGFR2 = test system: T1, VEGFR2
T1 construct: gene KDR

VPS34 = test system: T2, VPS34
T2 construct: gene PIK3C3

VRK2 = test system: VRK2
WEE1 = test system: WEE1
WEE2 = test system: WEE2
WNK1 = test system: WNK1
WNK2 = test system: WNK2
WNK3 = test system: WNK3
WNK4 = test system: WNK4
YANK1 = test system: T3, YANK1
T3 construct: gene STK32A

YANK2 = test system: T4, YANK2
T4 construct: gene STK32B

YANK3 = test system: T5, YANK3
T5 construct: gene STK32C

YES = test system: T6, YES
T6 construct: gene YES1

YSK1 = test system: T7, YSK1
T7 construct: gene STK25

YSK4 = test system: T8, YSK4
T8 construct: gene MAP3K19
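Further: KINOMEscan kinase panel screen.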

| Structure (SMILES) | %Inh [1] [%] | %Inh (TYRO3) [%] | %Inh (ULK1) [%] | %Inh (ULK2) [%] | %Inh (ULK3) [%] | %Inh (VEGFR2) [%] | %Inh (VPS34) [%] | %Inh (VRK2) [%] | %Inh (WEE1) [%] | %Inh (WEE2) [%] | %Inh (WNK1) [%] | %Inh (WNK2) [%] | %Inh (WNK3) [%] | %Inh (WNK4) [%] | %Inh (YANK1) [%] | %Inh (YANK2) [%] | %Inh (YANK3) [%] | %Inh (YES) [%] | %Inh (YSK1) [%] | %Inh (YSK4) [%] |
| --- | --- | --- | --- | --- | --- | --- | --- | --- | --- | --- | --- | --- | --- | --- | --- | --- | --- | --- | --- | --- |
| O=c1[nH]cc(-c2ccc(N3CCOCC3)cc2)c2sc(-c3cn[nH]c3)cc12 [GSK2276055] | 64 | 0 | 0 | 0 | 9 | 17 | 0 | 0 | 4 | 0 | 7 | 1 | 8 | 0 | 8 | 0 | 16 | 0 | 26 | 98.1 |
| C[C@@H]1CC[C@@H](C(=O)Nc2ccccc2)CN1c1cc(-c2ccc3c(N)n[nH]c3c2)nc(N)n1 [GSK2286062] | 2 | 0 | 8 | 0 | 4 | 0 | 0 | 1 | 0 | 0 | 0 | 0 | 33 | 0 | 15 | 0 | 17 | 0 | 21 | 29 |
| Cl.Cl.NCC(C(=O)Nc1cc(Br)c(-c2ccnc3[nH]ccc23)s1)c1ccccc1 (stereo not shown) [GSK1269851] | 18 | 0 | 23 | 0 | 15 | 0 | 0 | 0 | 0 | 22 | 7 | 100 | 25 | 11 | 8 | 0 | 0 | 7 | 0 | 95.5 |
| O=C(Nc1n[nH]c2cc(-c3ccoc3)ccc12)C1CC1 [SB-738481] | 7 | 0 | 0 | 1 | 10 | 32 | 0 | 0 | 0 | 0 | 0 | 0 | 0 | 7 | 0 | 0 | 0 | 3 | 0 | 89 |
| COc1cccc(-c2ccc3c(NC(=O)C4CC4)n[nH]c3n2)c1 [SB-710903] | 64 | 0 | 0 | 0 | 9 | 0 | 0 | 66 | 14 | 15 | 45 | 57 | 66 | 87 | 0 | 2 | 0 | 13 | 0 | 92.3 |
| COCCOCCOc1cc2ncc3c4ccc(C#N)cc4[nH]c3c2cc1OC | 41 | 8 | 79 | 99.4 | 65 | 0 | 0 | 9 | 3 | 15 | 0 | 0 | 0 | 0 | 0 | 0 | 0 | 13 | 0 | 93.7 |
| CN(C)Cc1ccc(-c2ccc3c(Nc4ccc(Oc5ccccn5)cc4)ccnc3c2)o1 [GW567148] | 18 | 38 | 19 | 0 | 5 | 17 | 0 | 4 | 0 | 2 | 17 | 14 | 46 | 19 | 0 | 0 | 20 | 64 | 0 | 30 |
| CC(C)c1nc(-c2cccc(NS(=O)(=O)c3c(F)cccc3F)c2F)c(-c2ccnc(Nc3ccc(N4CCOCC4)nc3)n2)s1 [GSK2008607] | 17 | 100 | 63 | 83 | 98.9 | 94.5 | 0 | 0 | 0 | 0 | 3 | 13 | 23 | 59 | 14 | 48 | 1 | 99.6 | 56 | 85 |
| C[C@@H](Oc1cc(-n2cnc3cc(-c4ccnc(NCCS(C)(=O)=O)c4)ccc32)sc1C(N)=O)c1ccccc1Cl [GSK907232] | 0 | 4 | 25 | 0 | 14 | 28 | 60 | 0 | 43 | 25 | 37 | 80 | 88 | 37 | 6 | 0 | 32 | 47 | 14 | 96.7 |
| Clc1ccc(-c2nn3ncccc3c2-c2ccnc(Nc3ccc4c(c3)OCCO4)n2)cc1 [GW829116] | 0 | 0 | 0 | 0 | 0 | 29 | 0 | 16 | 0 | 0 | 0 | 0 | 0 | 0 | 0 | 21 | 0 | 45 | 0 | 0 |
| CCS(=O)(=O)c1ccc(OC)c(Nc2nccc(-c3c(-c4cccc(NC(=O)c5c(F)cccc5F)c4)nn4ncccc34)n2)c1 [GSK326180] | 26 | 0 | 12 | 0 | 25 | 16 | 0 | 0 | 17 | 5 | 17 | 35 | 18 | 14 | 0 | 56 | 24 | 90.1 | 0 | 33 |
| CCc1ccc(-c2ccc3c(c2)-c2c(cnn2C)S(=O)(=O)N3C)cc1 | 0 | 5 | 0 | 0 | 0 | 14 | 45 | 7 | 0 | 0 | 0 | 5 | 0 | 0 | 1 | 0 | 0 | 0 | 7 | 7 |
| Cl.Cl.NCC(NCc1ccc(-c2ccnc3[nH]ccc23)s1)c1ccccc1 (stereo not shown) [GSK1321565] | 43 | 0 | 67 | 9 | 15 | 17 | 7 | 20 | 13 | 0 | 0 | 11 | 26 | 0 | 0 | 0 | 0 | 0 | 0 | 99.3 |
| Cc1ccc(C(=O)N2CC[C@@H](O)C2)cc1-n1c(C)cc(OCc2ccc(F)cc2F)c(Br)c1=O | 0 | 0 | 0 | 0 | 0 | 0 | 0 | 0 | 0 | 0 | 0 | 0 | 0 | 0 | 0 | 0 | 0 | 20 | 0 | 0 |
| Cc1cccc(NC(=O)Nc2ccc(Oc3ncnc4ccn(C)c34)cc2)c1 | 0 | 0 | 0 | 0 | 2 | 99.7 | 0 | 0 | 0 | 0 | 0 | 0 | 0 | 0 | 0 | 0 | 31 | 0 | 0 | 97.1 |
| CC(=O)N1CCN(c2ccc(Nc3nccc(-c4sc(C(C)C)nc4-c4cccc(NS(=O)(=O)c5cccc(Cl)c5)c4)n3)cn2)CC1 [GSK1660437] | 0 | 40 | 37 | 4 | 62 | 26 | 0 | 0 | 0 | 0 | 2 | 11 | 0 | 0 | 3 | 77 | 0 | 92.4 | 0 | 9 |
| Cc1cccc(Nc2nc(N[C@H]3CCNC3)ncc2C(N)=O)c1.Cl [GSK2197149] | 97.7 | 0 | 30 | 11 | 42 | 0 | 13 | 22 | 0 | 8 | 0 | 0 | 0 | 0 | 19 | 0 | 18 | 41 | 52 | 90 |
